BAZ2B inh = blocks human BAZ2B. Potency, µM (series often up to 114 µM), inactives show top-dose activity change, negative = inhibition, hits mostly inhibitors. Q9UIF8. AlphaScreen BAZ2B-H3K14Ac peptide displacement. 4.4% of 360,000 active; note: % is set by controls: 0 for no effect and ±100 for the full control effect; nearly all actives have a fitted effect of over 60% in size
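AlphaScreen displacement: compounds (up to 110uM) incubated 30 min at room temperature with a preformed 50 nM BAZ2B/50 nM biotinylated H3K14Ac peptide complex in PBS pH 7.4 with Tween-20. Donor and acceptor beads at 10 ug/mL final added, 20 min light-protected before reading.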
PLK1 PBD block = blocks phosphopeptide binding to human PLK1 polo-box domain; P53350; 2.8% of 360,000 active; Plk1 PBD binding of FITC phosphopeptide, fluorescence polarization; Potency, µM, without a hit: max response, negative = inhibition, actives largely listed as inhibitors; note: series mostly up to about 57 µM; % is set by controls: 0 for no effect and ±100 for the full control effect; nearly all actives have a fitted effect of over 65% in size
G9a block = inhibitors of human histone lysine methyltransferase G9a; G9a H3K9 monomethylation, AlphaScreen, 2 h; Potency, µM (series often up to 102 µM), inactives show top-dose activity, negative = inhibition, actives largely listed as inhibitors; 8.8% of 350,000 active; AID 504332; note: % is set by controls: 0 for no effect and ±100 for the full control effect; nearly all actives have a fitted effect of over 75% in size
Target sequence (Q96KQ7 913-1193 limits assumed): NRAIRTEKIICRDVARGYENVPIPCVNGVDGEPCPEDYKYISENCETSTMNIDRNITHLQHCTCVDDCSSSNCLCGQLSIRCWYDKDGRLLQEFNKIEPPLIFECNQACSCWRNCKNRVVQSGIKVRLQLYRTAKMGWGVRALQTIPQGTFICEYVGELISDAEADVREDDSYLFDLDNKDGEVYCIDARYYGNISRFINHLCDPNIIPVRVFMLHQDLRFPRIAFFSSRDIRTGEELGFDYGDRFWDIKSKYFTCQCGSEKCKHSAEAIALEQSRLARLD
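G9a (20 nM) was preincubated 15 min with compound, then reacted 2 h at room temperature with 500 nM biotin-H3K9 peptide and 20 µM SAM. Monomethyl-H3K9 detected by AlphaScreen using anti-H3K9me1 antibody.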
JMJD2A Tudor inh = inhibitors of human JMJD2A Tudor domain; AID 504339; Potency, µM (series often up to 114 µM), for the others: top-dose activity change, negative = inhibition, hits mostly inhibitors; AlphaScreen JMJD2A-Tudor / H3K4me3 peptide binding; O75164; 4.4% of 390,000 active; note: % is set by controls: 0 for no effect and ±100 for the full control effect; nearly all actives have a fitted effect of over 50% in size
HP1b chromo inh = blocks HP1-beta chromodomain binding to methylated histone tails. P83916. AID 540317. Potency, µM (highest dose often 114 µM), for the others: at the highest dose activity change, negative = inhibition, most hits filed as inhibitors. 0.56% of 390,000 active. AlphaScreen HP1-beta / biotin-H3K9me3 peptide binding; note: nearly all actives have a fitted effect of over 70% in size
Target sequence (P83916 whole entry, looked up): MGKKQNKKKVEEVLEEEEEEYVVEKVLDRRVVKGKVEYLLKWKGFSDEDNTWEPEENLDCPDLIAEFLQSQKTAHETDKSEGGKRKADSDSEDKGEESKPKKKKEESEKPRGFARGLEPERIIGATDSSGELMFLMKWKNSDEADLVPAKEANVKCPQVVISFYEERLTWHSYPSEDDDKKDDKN
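Compound inhibition of the preformed complex between 50 nM HP1-beta and 50 nM biotinylated H3K9me3 peptide was read by AlphaScreen. Buffer was PBS pH 7.4 with 0.01% Tween-20. Incubations ran 30 min at room temperature, with 10 ug/mL donor/acceptor beads.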
Sfp PPTase inh = inhibitors of Bacillus subtilis Sfp phosphopantetheinyl transferase. Q9F4F7. Biochemical Sfp PPTase activity, qHTS. Potency, µM, for the others: largest response in the series, negative = inhibition, most hits filed as inhibitors. 3.5% of 310,000 active. AID 1490;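 note: the enzyme is Sfp with the accession as filed and its product quenches rhodamine fluorescence; 0% = enzyme reaction without inhibitor and -100% = no enzyme wells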
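Step 1, compound plus 15 nM Sfp-PPTase, 15 min, room temperature. Step 2, add rhodamine-CoA (5 uM) and BHQ-2-YbbR (12.5 uM). Step 3, read 525/598 nm fluorescence at 0 and 30 min.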
Numbers without * were called inactive; ? = inconclusive; . = no result shown; [ ] = another dose, or the depositor's remark. The list is not random: actives were taken first. Their share in the collection is about 12%. Calls come from the whole dose curve; as a rule, active = well fitted curve in the direction sought with a large enough effect; inconclusive = small, poorly fitted or top-dose-only effect, or another doubt; inactive = no such curve, though single readings can be large; an effect the other way counts as inactive or inconclusive. Potency is the fitted concentration of half-maximal effect.

SMILES	BAZ2B inh	PLK1 PBD block	G9a block	JMJD2A Tudor inh	HP1b chromo inh	Sfp PPTase inh
O=C(CNS(=O)(=O)c1ccccc1)OCC(=O)c1ccc([N+](=O)[O-])cc1	-25.8%	-17.6%	7.08µM*	?	37.4%	79.4µM*
CCC(=O)N1CCC(C)(C(=O)Nc2ccc3c(c2)OCCO3)C1 (stereo unspecified)	.	-3.8%	.	.	.	.
COc1ccc(NC(=O)c2sccc2C)cn1	-0.4%	-4.7%	-16.5%	-3.8%	29.2%	5.3%
CCOc1ccc(NC(=O)CC2C(=O)N(CC)C(=S)N2CCN2CCOCC2)cc1 (stereo unspecified)	-9.3%	26.7µM*	24.9%	50.1µM*	-4.1%	10.5%
C=CCOC(=O)C(C(C)=O)C(NC(=O)OC)c1cccc(F)c1 (stereo unspecified)	.	.	.	.	.	-15.1%
CCCN(c1ccc(C(C)C)cc1)S(=O)(=O)c1ccc2c(c1)n(C)c(=O)c(=O)n2C	.	.	4.2%[59 µM]	-17.3%	22.8%	.
COc1cccc(C2=CC(c3ccc(OC)c(OC)c3OC)n3ncnc3N2)c1 (stereo unspecified)	50.1µM*	.	?	-32.7%	24.6%	.
COc1ccc(N2CCN(c3cc(C)c4ccccc4n3)CC2)cc1	?	-9.7%	10µM*	?	?	13.3%
CCn1c(-c2csc(-c3ccccc3)n2)n[nH]c1=S	-31.9%	-16.5%	1.41µM*	-27.6%	59.8%	-1.0%
CCC(=O)N1CCc2cc(Br)cc(S(=O)(=O)N3CCC(C(=O)Nc4ccc(OC)cc4)CC3)c21	0.9%	.	-1.8%[59 µM]	-10.9%	32.0%	.
COc1cccc(-n2c(=O)c3c(C)c(C(=O)N(C)C)sc3n(CC(=O)Nc3ccc(C)cc3Cl)c2=O)c1	-19.8%	.	3.3%[59 µM]	-13.7%	-0.9%	.
CSc1ccccc1C(=O)Nc1cccc([N+](=O)[O-])c1C	-6.2%	-1.5%	-48.9%	-6.3%	27.2%	1.7%
O=C(NNc1cc(Cl)cc(Cl)c1)c1sccc1Cl	.	.	.	-26.5%	36.2%	.
Cc1cccc(Nc2n[nH]c(=S)s2)c1C	44.7µM*	29.9µM*	?	5.62µM*	?	20µM*
Cc1ccc(C)c(N(C)C(=O)c2cn(C)c(=O)c3ccccc23)c1	4.0%	.	4.5%[59 µM]	-14.0%	29.5%	.
CCn1c(CCNC(=O)c2cccs2)n[nH]c1=S	23.9%	-6.7%	?	?	33.8%	-3.2%
Cc1noc(C)c1CSc1nnc(-c2ccccc2)n1Cc1ccco1	.	-11.3%	-48.6%[59 µM]	-2.8%	37.9%	?
CSc1ccccc1C(=O)Nc1cc([N+](=O)[O-])ccc1C	-15.5%	5.2%	10µM*	-3.4%	15.2%	-12.7%
c1ccc2c(c1)OCC(c1nnc3sc(-c4ccc5c(c4)OCO5)nn13)O2 (stereo unspecified)	-3.5%	6.7µM*	5.01µM*	-28.8%	?	25.1µM*
CCOCCCNC(=S)N1CCCN(c2nc3c(C)c(C)ccc3cc2C#N)CC1	-4.3%	-4.6%	-2.5%	41.3%	102.1%	8.8%
COc1cccc(OC)c1C(=O)NC(=S)Nc1ccc2c(c1)OCCO2	-26.3%	-22.3%	56.2µM*	?	-0.9%	5.7%
CN1CCN(C(c2ccccc2)c2ccccc2)CC1	-1.8%	-7.4%	11.3%[21.5 µM]	-12.9%	23.8%	-6.4%
CN(C)S(=O)(=O)c1ccc(NC(=O)CN2CCCc3ccccc32)cc1	?	-12.0%	39.8µM*	?	-19.2%	2.0%
CC(C)OC(=O)[C@@H]1CC[C@H](C)[C@@H](CCCCO)O1	.	.	.	.	.	-2.6%
CCCC(=O)NC(c1ccccc1)c1ccc2cccnc2c1O (stereo unspecified)	25.1µM*	-16.3%	7.1%	44.7µM*	50.7%	11.4%
SMILES	BAZ2B inh	PLK1 PBD block	G9a block	JMJD2A Tudor inh	HP1b chromo inh	Sfp PPTase inh
Cc1cccc(NC(=O)CCC(=O)N/N=C/c2cc([N+](=O)[O-])ccc2O)c1	0.8%	-7.7%	11.4%	-18.9%	?	12.6%
Oc1cccc(C=NCc2ccccc2)c1O	?	-17.6%	?	-25.2%	-13.9%	?
CC(C)C(NC(=O)c1ccc(F)cc1)C(=O)N1CCN(c2ccccn2)CC1 (stereo unspecified)	.	-0.4%	.	-6.7%	22.4%	.
C=C1[C@@H](O)[C@H](Cc2ccccc2)N(Cc2ccccc2Br)S1(=O)=O	.	-24.3%	.	-22.5%	34.3%	.
Nc1nc(SCc2ccccc2)c2[nH]cnc2n1	3.2%	-5.0%	4.7%	-18.1%	26.0%	13.7%
OC[C@@H]1O[C@](CO)(O[C@H]2O[C@H](CO)[C@@H](O)[C@H](O)[C@H]2O)[C@H](O)[C@H]1O	.	.	3.1%[12.7 µM]	.	.	13.2%
C=CCN1C(=O)/C(=C\c2ccc(OC(=O)c3ccco3)c(OC)c2)SC1=S	10µM*	3.2%	14.1µM*	?	-20.1%	0.6%
O=C(Nc1cccc2cccnc12)c1ccc(Br)o1	-9.8%	-1.8%	?	4.3%	23.8%	-22.2%
O=C(OCC1OC(n2ncc(=O)[nH]c2=O)C(OC(=O)c2ccccc2)C1OC(=O)c1ccccc1)c1ccccc1 (stereo unspecified)	50.1µM*	?	18.1%[12.7 µM]	50.1µM*	18.8%	-0.6%
CCOc1ccccc1-c1n[nH]c(=S)o1	?	-6.1%	1.78µM*	39.8µM*	15.6%	-7.9%
COc1ccc(CNc2ncnc3c2[nH]c2ccccc23)cc1	-22.1%	5.0%	50.1µM*	?	-9.3%	-24.4%
C=CCOc1ccc(CNn2cn[nH]c2=S)cc1OCC	-3.8%	1.2%	32.3%[0.501 µM]	8.91µM*	20.3%	?
COc1ccc(N(C(C)=O)C2SC(=O)N(c3ccccc3)C2=O)cc1 (stereo unspecified)	.	.	.	-21.8%	32.6%	.
COc1ccc(CCNC(=S)NC(=O)c2ccccc2)cc1C	?	-16.0%	56.2µM*	-28.2%	11.8%	-11.1%
Cc1ccc(S(=O)(=O)N2CCC(C(=O)Nc3ccc(N4CCOCC4)cc3)CC2)cc1C	-1.6%	0.6%	15.8µM*	-4.8%	26.1%	.
O=C(c1csnn1)N1CCC2(CC1)CN(c1cccc(-c3ccccc3)c1)C2	.	.	6.1%[12.7 µM]	.	.	-19.0%
COC(=O)Cc1cc(=O)n2[nH]cnc2n1	79.4µM*	-3.8%	-32.7%[0.501 µM]	-11.0%	13.2%	-8.9%
CC(=O)c1ccc(S(=O)(=O)N2CCCC2)cc1	13.6%	-11.2%	-60.7%[59 µM]	-10.8%	6.3%	16.3%
CCCn1c(SCC(=O)c2cc(C)c(C)cc2C)n[nH]c1=O	2.7%	-15.1%	11.2µM*	-5.1%	35.4%	11.1%
CCc1ccccc1NC(=O)c1ccc2c(c1)nnn2C1CCCC1	-2.9%	.	-5.8%[59 µM]	-15.9%	49.8%	.
CCOc1ccc(/C=C(\C(=O)O)c2ccc(S(=O)(=O)N3CCCCC3)s2)cc1OC	.	-12.4%	.	-11.8%	7.5%	.
COc1ccc2[nH]c(S(=O)Cc3ncc(C)c(OC)c3C)nc2c1 (stereo unspecified)	-28.5%	-10.3%	15.8µM*	50.1µM*	.	-24.2%
CCC(c1nnc(SCc2nc3ccccc3s2)n1Cc1ccccc1)N(C)C (stereo unspecified)	-26.3%	-3.2%	50.1µM*	-27.6%	16.9%	-14.7%
Cc1ccc(C)c(CNC(=O)c2ccc3c(c2)nc2n3CCCCC2)c1	-3.4%	.	-20.8%[59 µM]	-1.3%	30.0%[57 µM]	.

Screening data deposited in PubChem BioAssay by National Center for Advancing Translational Sciences (NCATS).
